From PubChem
This is a sample that favours compounds with a hit; in the whole collection about 3.8% have one here.
Nrf2 activator: Nrf2 pathway activation; AID 624171; AREc32 ARE-luciferase reporter (MCF7-derived line), luminescence, 24 h; 410,000 tested, 0.31% active; Potency, µM (series often up to 46.1 µM), without a hit: at the highest dose activation, usual class: activators; also: potency is read from the fitted curve at half-maximal effect; % of control where 0% means no effect; nearly all actives have a fitted effect of over 65% in size
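Cells of the AREc32 ARE-luciferase line are plated in OPTI-MEM containing 5% FBS and left overnight at 37 deg C. Compounds are pinned in, incubation continues 24 hr, and firefly luciferase signal is then measured.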
mIDH1 inhibitor: human IDH1 R132H inhibition; O75874; AID 602179; Potency, µM (doses to about 76.6 µM), for the others: at the top dose activity change, negative = inhibition, usual class: inhibitors; IDH1-R132H enzyme, NADPH consumption, diaphorase/resazurin fluorescence; 390,000 tested, 0.093% active; also: potency is read from the fitted curve at half-maximal effect; % is scaled to controls: 0 for no effect and ±100 for the full control effect; nearly all actives have a fitted effect of over 65% in size
Target sequence (O75874 whole entry R132H, stated change not applied): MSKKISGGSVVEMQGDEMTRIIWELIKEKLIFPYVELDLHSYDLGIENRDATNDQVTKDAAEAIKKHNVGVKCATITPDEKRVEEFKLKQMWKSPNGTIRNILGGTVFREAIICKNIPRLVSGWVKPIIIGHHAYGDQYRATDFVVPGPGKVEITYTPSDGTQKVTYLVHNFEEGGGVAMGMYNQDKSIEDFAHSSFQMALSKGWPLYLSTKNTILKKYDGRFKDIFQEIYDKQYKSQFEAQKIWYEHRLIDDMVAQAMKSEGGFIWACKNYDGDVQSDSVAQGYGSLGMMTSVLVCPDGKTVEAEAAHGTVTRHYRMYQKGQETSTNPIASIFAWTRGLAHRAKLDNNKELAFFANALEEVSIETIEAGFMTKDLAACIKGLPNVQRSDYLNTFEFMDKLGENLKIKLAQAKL
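IDH1-R132H (0.5 ug/mL dispensed) in pH 7.5 Tris buffer was preincubated 30 min with compound, then given a substrate mix of 0.016 mM NADPH and 2 mM alpha-KG for 80 min at room temperature; remaining NADPH was read by diaphorase/resazurin fluorescence.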
A549 viability: counter-screen for Nrf2 inhibitors: cytotoxicity in A549 cells | Potency, µM (series often up to 46 µM), without a hit: at the highest dose activity change, negative = cytotoxicity, most hits filed as inhibitors | A549 ARE-Fluc cells, CellTiter-Fluor viability, 18-24 h | 390,000 tested, 0.16% active; also: potency is read from the fitted curve at half-maximal effect; % is scaled to controls: 0 for no effect and ±100 for the full control effect
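A549 ARE-Fluc cells in 5% FBS OPTI-MEM, 5000 cells/well, rested 2 h then exposed to compounds in concentration-response for 18-24 h at 37 °C. Viability by CellTiter-Fluor fluorescence (Ex 405/Em 525) after 30 min; luciferase luminescence (BugLite, 15 min, RT) read afterwards.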
Nrf2 block: blocks Nrf2 signaling; A549 ARE-Fluc reporter, luciferase luminescence, 18-24 h; Potency, µM (doses to about 46 µM), without a hit: at the highest dose activity change, negative = inhibition, usual class: inhibitors; 360,000 tested, 2.1% active; AID 504444; also: potency is read from the fitted curve at half-maximal effect; % is scaled to controls: 0 for no effect and ±100 for the full control effect; nearly all actives have a fitted effect of over 60% in size
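Two sequential reads on A549 ARE_Fluc cells exposed to compound for 18-24 h: a CellTiter-Fluor fluorescence read for viability, then a luciferase luminescence read for Nrf2/ARE activity.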
ELG1 repair inh: blocks ELG1-dependent DNA repair in HEK293T cells. HEK293T ELG1-luciferase reporter, luminescence, 16 h; DNA damage induced by 5-fluorouridine. Potency, µM (top dose mostly 46.1 µM), for the others: at the top dose activity change, negative = inhibition, actives largely listed as inhibitors. 330,000 tested, 2.3% active. AID 504467; also: potency is read from the fitted curve at half-maximal effect; % is scaled to controls: 0 for no effect and ±100 for the full control effect; nearly all actives have a fitted effect of over 55% in size
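Luminescence from the luciferase reporter, measured 30 min after ONE-Glo reagent at room temperature, was the read-out. Beforehand, 2,000 cells per well were exposed for 16 hr at 37 °C to 5-fluorouridine together with compound or vehicle.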
Resorufin autofl: interferes with resorufin fluorescence in IDH1 counter-screen | 750 tested, under 10 active | inhibition of signal, % at 51.2 µM | Resorufin detection reagent fluorescence interference, cell-free | shares compounds with mIDH1 inhibitor;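 also: 0% = wells with normal resorufin and full inhibition = wells lacking resorufin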
WT IDH1 inh: wild-type IDH1 (human) inhibition counterscreen | shares compounds with mIDH1 inhibitor | WT IDH1 enzyme, NADPH diaphorase/resazurin fluorescence | Potency, µM (doses to about 115 µM), for inactives: top-dose activity change, negative = inhibition, hits mostly inhibitors | 750 tested, 9% active | AID 623995;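 also: potency is read from the fitted curve at half-maximal effect; 0% = full WT IDH1 enzyme control and full inhibition = no enzyme wells; nearly all actives have a fitted effect of over 55% in size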
Target sequence (O75874 whole entry, looked up): as the sequence (O75874 whole entry R132H, stated change not applied) above, with H132R counted along it
IDH1 R132H conf: mutant IDH1 (human) inhibition, confirmed | IDH1 R132H enzyme, NADPH diaphorase/resazurin fluorescence | shares compounds with mIDH1 inhibitor | Potency, µM (series often up to 76.6 µM), for the others: at the highest dose activity change, negative = inhibition, usual class: inhibitors | AID 624002 | 750 tested, 83% active; also: potency is read from the fitted curve at half-maximal effect; nearly all actives have a fitted effect of over 50% in size
The depositor's hits bear a star. Calls follow the shape of the dose curve; as a rule, active = well fitted curve in the direction sought with a large enough effect; inconclusive = small, poorly fitted or top-dose-only effect, or another doubt; inactive = no such curve, though single readings can be large; an effect the other way counts as inactive or inconclusive.

Results for c1cc(-c2sc(-c3ccncc3)c(-c3ccncc3)c2-c2ccncc2)ccn1 ?
Nrf2 activator: 0%; mIDH1 inhibitor: inconclusive; A549 viability: -7%; Nrf2 block: inconclusive; ELG1 repair inh: 18µM*; Resorufin autofl: 0; WT IDH1 inh: inconclusive; IDH1 R132H conf: 28µM*

How did COc1ccccc1NCc1cccn1-c1nnc(N2CCCCCC2)s1 do in these assays?
Nrf2 activator: 6%; mIDH1 inhibitor: 14%; A549 viability: -8%; Nrf2 block: inconclusive

How did Nc1nc(Cl)cc(N2CCCC2)n1 do in these assays?
Nrf2 activator: -1%; mIDH1 inhibitor: 12%; A549 viability: -2%; Nrf2 block: inconclusive; ELG1 repair inh: inconclusive

Results for Cc1cc(C)c(NC(=O)Cn2c(=O)n(CC3CCCO3)c(=O)c3ccccc32)c(C)c1 (stereo not drawn) ?
Nrf2 activator: 0%; mIDH1 inhibitor: -2%; A549 viability: -6%; Nrf2 block: 4%

How did CCN1C(C(=O)c2ccccc2)=C(OC(=O)COc2ccc(OC)cc2)c2ccccc2S1(=O)=O do in these assays?
Nrf2 activator: -1%; mIDH1 inhibitor: -2%; A549 viability: inconclusive; Nrf2 block: inconclusive

How did COc1ccc(N2CCN(CCCNC(=O)c3cnn(-c4ccc(C)cc4)c3-n3cccc3)CC2)cc1 do in these assays?
Nrf2 activator: 0%; mIDH1 inhibitor: 15%; A549 viability: 0%; Nrf2 block: inconclusive

How did COc1ccc(CN(Cc2nc3ccccc3c(=O)[nH]2)C(=O)NC2CCCCC2)cc1 do in these assays?
Nrf2 activator: 0%; mIDH1 inhibitor: inconclusive; A549 viability: -6%; Nrf2 block: 1%; ELG1 repair inh: inconclusive; Resorufin autofl: 4; WT IDH1 inh: -5%; IDH1 R132H conf: 28µM*

Results for O=C1c2[nH]nc(-c3ccccc3O)c2C(c2cccc(Cl)c2)N1Cc1cccnc1 (stereo not drawn) ?
Nrf2 activator: 5%; mIDH1 inhibitor: inconclusive; A549 viability: -7%; Nrf2 block: -13%; Resorufin autofl: 2; WT IDH1 inh: 2%; IDH1 R132H conf: 28µM*

Results for CS(=O)(=O)N(CC(=O)N1CCN(c2cccc(Cl)c2)CC1)C1CCCCC1 ?
Nrf2 activator: 0%; mIDH1 inhibitor: -4%; A549 viability: -5%; Nrf2 block: -10%; ELG1 repair inh: -7%

How did CCOC(=O)C1CCCN(C(=S)NC2CCCC2)C1 (stereo not drawn) do in these assays?
Nrf2 activator: 0%; mIDH1 inhibitor: inconclusive; A549 viability: -4%; Nrf2 block: 17%; ELG1 repair inh: -8%; Resorufin autofl: 1; WT IDH1 inh: 11%; IDH1 R132H conf: -2%

What do the screens show for `COc1ccc(Nc2nc(-c3cc4cccc(OC)c4oc3=O)cs2)cc1`?
Nrf2 activator: 5%; mIDH1 inhibitor: 2%; A549 viability: -9%; Nrf2 block: -27%; ELG1 repair inh: inconclusive

How did CC1CCCCN1C(=O)CSc1n[nH]c(-c2ccccc2)n1 (stereo not drawn) do in these assays?
Nrf2 activator: 2%; mIDH1 inhibitor: 14%; A549 viability: -12%

What do the screens show for `CCCN1CNc2c(c(=O)[nH]c(=S)n2CCc2ccc(OC)cc2OC)C1`?
A549 viability: 15%; Nrf2 block: -3%

How did Cc1ccc2c(c1)c1c3n2CCN(C(=O)CCl)C3CCC1 (stereo not drawn) do in these assays?
Nrf2 activator: inconclusive; mIDH1 inhibitor: 46µM*; A549 viability: -3%; Nrf2 block: -16%; ELG1 repair inh: 8%; Resorufin autofl: -1; WT IDH1 inh: inconclusive; IDH1 R132H conf: 16µM*

How did O=C(/C=C/c1ccc(Cl)cc1)c1ccc([N+](=O)[O-])o1 do in these assays?
Nrf2 activator: 24%; mIDH1 inhibitor: 11µM*; A549 viability: -17%; Nrf2 block: -20%; ELG1 repair inh: inconclusive; Resorufin autofl: 0; WT IDH1 inh: inconclusive; IDH1 R132H conf: 8.9µM*

What do the screens show for `Nc1nonc1-n1nnc(C(=O)N/N=C/c2ccccc2)c1CN1CCc2ccccc21`?
Nrf2 activator: 0%; mIDH1 inhibitor: 0%; A549 viability: 1%; Nrf2 block: 10%; ELG1 repair inh: -3%

Results for Cc1ccc(NC(=O)CSC2=C(C#N)C(c3ccco3)C3=C(CC(C)(C)CC3=O)N2)cc1 (stereo not drawn) ?
Nrf2 activator: 0%; mIDH1 inhibitor: 52µM*; A549 viability: -16%; Nrf2 block: inconclusive; ELG1 repair inh: inconclusive; Resorufin autofl: 3; WT IDH1 inh: -6%; IDH1 R132H conf: 28µM*

Results for FC(F)(F)c1cccc(Nc2c3c(nc4ccc(Cl)cc24)CCC3)c1 ?
Nrf2 activator: -1%; mIDH1 inhibitor: inconclusive; A549 viability: -6%; Nrf2 block: inconclusive; Resorufin autofl: 3; WT IDH1 inh: 2%; IDH1 R132H conf: inconclusive

What do the screens show for `Cc1ccc(S(=O)(=O)C(CNC(=O)c2ccccc2F)c2cccs2)cc1` (stereo not drawn)?
Nrf2 activator: 8%; mIDH1 inhibitor: 45%; A549 viability: -6%

How did O=c1c2sc3ccccc3c2n(Cc2cccc(Cl)c2)c(=O)n1Cc1ccccc1 do in these assays?
Nrf2 activator: 0%; mIDH1 inhibitor: 0%; A549 viability: 3%; Nrf2 block: -19%
